# Results: PubChem BioAssay (NCATS)
# Results filed as inconclusive are left out. Unmarked numbers belong to inactive results. The call rests on the fitted dose curve; in most records, active means well fitted cell-killing curve with a large enough effect; inconclusive means small, poorly fitted or top-dose-only effect, or effect the other way; inactive means flat fitted curve, though single readings scatter.
# Test system: HeLa
# Experiment: Primary qHTS to identify gynecologic anti-cancer compounds using libraries of approved drugs and bioactive compounds (AID 1345084); further: nearly all actives have a fitted effect of over 55% in size
# Conditions: Gynecologic cancer cell panel viability, ATPlite luminescence, 48 h; series mostly up to 57.5 µM; activity change, negative = cytotoxicity: at the top concentration
# How it was run: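 Luminescence from the ATPlite ATP-monitoring reagent indicates viable cell number; lower signal means cytotoxicity. Cells received compound 16 h after seeding and were exposed for 48 h across five concentrations.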
# On the % scale 0 is the no-effect control and ±100 the full control effect.
row,Structure (SMILES),"activity change, negative = cytotoxicity"
1,CN1CCC(COc2cnc(-c3cccc(Cn4nc(-c5cccc(C#N)c5)ccc4=O)c3)nc2)CC1,-0.405%
2,C[C@@]1(c2cc(-c3cncnc3)c(F)cc2F)CCSC(N)=N1,1.52% [at 25.3 µM]
3,C[C@H](c1ccc(F)cc1CCCC(=O)O)N(c1cc(F)ccc1F)S(=O)(=O)c1ccc(Cl)cc1,-7.94%
4,COC(=O)N1CCN(Cc2cccc(NC(=O)Nc3ccc(C)nc3)c2F)CC1,1.29%
5,Cc1cnc(-c2cc(N3CCN(C(=O)CCS(C)(=O)=O)CC3)ncc2Cl)c(C)c1,6.12%
6,NC(=O)c1ccc(N(C(N)=O)c2c(F)cccc2F)nc1-c1ccc(F)cc1F,-3.18%
